Results on 74 compounds are retold here after PubChem BioAssay AID624171 (National Center for Advancing Translational Sciences (NCATS), 2012).

The campaign covered roughly 410,000 compounds. About 1,200 (0.29%) were called active. Entries that show only a call come without a potency. About 2% were inconclusive and are not listed. The full list was thinned out, with actives kept by preference. Values without a mark were called inactive. Calls come from the whole dose curve; as a rule, active = well fitted activation curve with a large enough effect; inconclusive = small, poorly fitted or top-dose-only effect; inactive = flat fitted curve, though single readings scatter.
Potency is the fitted concentration of half-maximal effect.

The test can be described thus: qHTS of Nrf2 Activators. Note: nearly all actives have a fitted effect of over 65% in size. To be noted: AREc32 ARE-luciferase reporter (MCF7-derived line), luminescence, 24 h; series mostly up to 46.1 µM. The gist of the method:
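Luciferase luminescence (Steady-Glo, 30 min at room temperature) served as the read-out of ARE activation in AREc32 cells treated with compounds for 24 hr at 37 deg C.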
On the technique in general: In qHTS, concentration-response curves come from the screen itself.
Take `Cn1nc(-c2ccccc2)c(-c2ccccc2)c(C(=O)Nc2ccc(S(N)(=O)=O)cc2)c1=O`: the Potency entry is “inactive”.

As for `c1ccc(-c2ccnc3nc(-n4cccc4)nn23)cc1`, the Potency is 12.6 µM (active).

Turning to `O=C(CN1C(=O)COc2ccc(Cl)cc21)Nc1ccc(N2CCOCC2)cc1`, the Potency result is “inactive”.

`C=CCSc1nsc(NC(=O)Nc2cccc(C(C)=O)c2)n1`: the activation is -0.163% [at 9.22 µM].

As to `CCc1ccccc1NC(=O)c1ccc(F)c(S(=O)(=O)NC2CCCCCC2)c1`, the Potency entry is “inactive”.

Consider `CCOCC(=O)Nc1cc(OC)c(Cl)cc1OC`, for which the Potency result was “inactive”.

As to `CCOC(=O)c1ccc(NC(=O)c2csc3c2CCCCC3)cc1`, the Potency entry is “inactive”.

Turning to `Cc1ccccc1CS(=O)(=O)CC1Nc2ccc(C(=O)NCc3ccc(Cl)cc3)cc2NC1=O` (centres undefined), the Potency result is “inactive”.

In the case of `COc1ccc([N+](=O)[O-])cc1NC(=O)COC(=O)/C=C/c1ccco1`, the Potency was 11.2 µM (active).

For `Cc1cccc(NC(c2cccc(F)c2)c2ccc3ccc(C)nc3c2O)n1` (centres undefined), the Potency entry is “inactive”.

Consider `Cc1c(CCNC(=O)c2ccc(C(F)(F)F)cc2)sc2nc(-c3ccc(F)cc3)nn12`, for which the Potency result was “inactive”.

Take `O=C(COc1ccccc1F)Nc1ccc(C(=O)OCc2cc(=O)n3nc(C4CC4)sc3n2)cc1`: the Potency entry was “inactive”.

On to `O=C(Nc1nnc(-c2ccccc2F)s1)c1ccccc1F`, for which the Potency was 3.16 µM (active).

With `COc1cccc(N2CC(NC(=O)/C=C\c3ccccc3)CC2=O)c1` (centres undefined), the Potency result is “inactive”.

Consider `CC(OC(=O)CN1C(=O)COc2ccccc21)C(=O)NCc1ccc(F)cc1` (centres undefined), for which the Potency entry is “inactive”.

For `CNc1ccc(-c2nc(-c3ccccc3C)no2)cc1[N+](=O)[O-]`, the Potency result was “inactive”.

`O=S(=O)(c1cccs1)N1CCc2ccccc2C1`: the Potency entry is “inactive”.

For the compound `COc1ccc(Oc2c(Cl)cnn(-c3ccccc3)c2=O)cc1`, the Potency is 12.6 µM (active).

Consider `O=C(Nc1ccccc1Cl)Nc1cccc2cccnc12`, for which the Potency is 12.6 µM (active).

Consider `Cc1csc2nc(COc3ccc(NC(=O)COc4ccccc4)cc3)cc(=O)n12`, for which the Potency result is “inactive”.

Take `CCOc1cc(-c2nnc(SCC(=O)NC3CCCCC3)nc2-c2ccc(OC)c(OCC)c2)ccc1OC`: the Potency entry was “inactive”.

Take `CCOC(=O)c1ccc2c(c1)N(Cc1cccc(OC)c1)C(=O)c1ccccc1S2(=O)=O`: the Potency result was “inactive”.

Turning to `Cc1cccc(C(=O)Nc2ccc(-c3nc4ncccc4o3)cc2C)c1`, the Potency entry is “inactive”.

On to `CC(=O)c1cccc(NC(=O)CSc2nc3c(c(=O)[nH]2)CCC3)c1`, for which the Potency result is “inactive”.

For `S=c1[nH]nc(-c2cc(-c3ccsc3)n[nH]2)n1-c1ccccc1`, the Potency is 8.91 µM (active).

`CCCCN(CCCNC(=O)c1cc(Nc2ccccc2OC)nc2ccccc12)c1ccccc1`: the Potency result is “inactive”.

On to `N#Cc1ccc(C2N=C(c3ccccc3)NO2)cc1` (centres undefined), for which the Potency result is “inactive”.

On to `COc1ccc(Cc2nnc(SCC(=O)c3cccc([N+](=O)[O-])c3)n2C)cc1`, for which the Potency result was “inactive”.

In the case of `c1ccc(Cc2c(-c3ccco3)nc3c4ccccc4ccn23)cc1`, the Potency was 6.31 µM (active).

`CCC(=O)Nc1cccc(-c2nc3cc(C)ccc3o2)c1`: the Potency result was “inactive”.

Regarding `CCOC(=O)c1cccc(NC(=O)c2cc(CN3CCCC3)on2)c1`, the Potency entry is “inactive”.

On to `C=CCSc1nnc2c(n1)-c1cccc3cccc-2c13`, for which the Potency was 12.6 µM (active).

Consider `Cc1ccc(-c2csc(C(C#N)=C(O)CN3CCN(C(=O)c4ccco4)CC3)n2)cc1`, for which the Potency result was “inactive”.

Take `COc1ccc(C(=O)Nc2onc3c2CCCC3)cc1`: the Potency entry is “inactive”.

For the compound `O=C1/C(=C/c2cccs2)CCC1C1CCCC1` (centres undefined), the Potency entry is “inactive”.

`c1ccc(CSc2nnc(-c3ccco3)c(-c3ccco3)n2)cc1`: the Potency is 12.6 µM (active).

On to `CCN(CC)c1cc(NC2CCCCC2)c2c3c(onc13)-c1ccccc1C2=O`, for which the Potency result is “inactive”.

Take `Cc1c(CNC(C)c2ccccc2)c(C(=O)O)c(C)n1Cc1c(F)cccc1Cl` (centres undefined): the Potency entry is “inactive”.

For `N#CC1=C(N)Oc2c(sc3ccccc23)C1c1ccco1` (centres undefined), the Potency was 3.16 µM (active).

`O=C(c1ccc(F)cc1)n1c(=S)nc2ccccn21`: the Potency is 2.51 µM (active).

Turning to `COc1ccc(NC(=O)CCc2nnc3n(CC(C)C)c(=O)c4ccccc4n23)cc1OC`, the Potency entry was “inactive”.

Consider `Cc1ccc2cccc(NC(=O)c3cccc4ccccc34)c2n1`, for which the Potency entry is “inactive”.

Regarding `CCc1cccc(NC(=O)COC(=O)c2cc(=O)c3ccccc3o2)c1`, the Potency was 14.1 µM (active).

Turning to `O=C(Nc1ccccc1F)c1ccccc1-c1ccc(C(F)(F)F)cc1`, the Potency entry was “inactive”.

On to `COc1ccccc1-c1nnc(SCC(N)=O)o1`, for which the Potency entry is “inactive”.

On to `Brc1ccccc1C1N=C(c2ccccc2)NO1` (centres undefined), for which the Potency is 6.31 µM (active).

For the compound `Cc1cc(C)c(-c2n[nH]c3c2C(c2ccccc2F)N(CCO)C3=O)c(O)c1` (centres undefined), the Potency result is “inactive”.

As to `O=C(Nc1nc2c(s1)CCCC2)c1ccccc1F`, the Potency result is “inactive”.

With `Cc1ccccc1CNC(=O)Cn1c(C)c2cnn(-c3ccccc3)c(=O)c2c1C`, the Potency entry is “inactive”.

`COCOc1cc(O)c(C(=O)/C=C/c2ccc(OCOC)c(OCOC)c2)c(OCOC)c1`: the Potency entry is “inactive”.

For the compound `CC(Nc1ccc(-c2nc(-c3ccco3)no2)cc1[N+](=O)[O-])c1ccccc1` (centres undefined), the Potency entry is “inactive”.

`O=C(Nc1cccc2ccccc12)c1onc2c1CCCC2`: the Potency is 12.6 µM (active).

With `COc1cc(Cl)c(NC(=O)CC(C)S(=O)(=O)c2cc3c(cc2C)NC(=O)CO3)c(OC)c1` (centres undefined), the Potency result was “inactive”.

As for `CCc1cc(C(=O)Nc2nnc(C3CC3)s2)sc1C`, the Potency entry was “inactive”.

Turning to `Cc1cc(NCc2ccco2)n2c(nc3ccccc32)c1C#N`, the Potency is 5.01 µM (active).

`Fc1ccc(C(Nc2ccc(Cl)c(C(F)(F)F)c2)c2nnc(-c3ccccc3)o2)cc1` (centres undefined): the Potency result is “inactive”.

In the case of `COc1ccc2c(Cl)c(-c3nnco3)sc2c1`, the Potency entry was “inactive”.

With `N#CC(=C1CCCC1)c1nc(-c2ccc(Cl)cc2)cs1`, the Potency result is “inactive”.

Regarding `Cc1cccc(S(=O)(=O)c2cn(Cc3ccccc3)c3cc(N4CCOCC4)c(F)cc3c2=O)c1`, the Potency entry is “inactive”.

For `Cc1ccccc1CNC(=O)CCCn1nc(C)c2sc3ccccc3c2c1=O`, the Potency entry is “inactive”.

Turning to `CCc1nn(CC(=O)NCC(C)c2ccccc2)c(=O)c2cc3occc3n12` (centres undefined), the Potency entry is “inactive”.

As for `COc1cccc(C(=O)NCc2ccc3c(c2)CCN3C(=O)c2ccncc2)c1`, the Potency entry was “inactive”.

`O=C(c1cnc(Cl)c(Cl)c1)N1CCN(S(=O)(=O)c2ccc(F)cc2)CC1`: the Potency entry was “inactive”.

As for `O=C(/C=C/c1ccc2c(c1)OCCO2)c1ccc(O)cc1`, the Potency is 5.01 µM (active).

With `COc1ccc(OCCCC(=O)OC(C)C(=O)Nc2ccccc2[N+](=O)[O-])cc1` (centres undefined), the Potency entry is “inactive”.

Take `COc1ccc(Cl)cc1NC(=O)CSc1nc(=O)[nH]c2c1CCCC2`: the Potency result is “inactive”.

As to `CCC(CC)c1nnc(NC(=O)C2CCN(C(=O)c3ccco3)CC2)s1`, the Potency entry was “inactive”.

For the compound `CCNC(=O)c1cc2n(n1)CCCN(Cc1ccc(C)cc1)C2=O`, the Potency result is “inactive”.

Take `CCC(C(=O)Nc1cc(OC)ccc1OC)n1c(=O)c(C(F)(F)F)nc2ccccc21` (centres undefined): the Potency entry was “inactive”.

Consider `CN(C)C(=O)CSc1n[nH]c(-c2ccco2)n1`, for which the Potency result is “inactive”.

Turning to `O=C(c1ccc(F)cc1)N1CCCC(C(=O)N2CCCCC2)C1` (centres undefined), the Potency entry was “inactive”.

Turning to `Cc1ccc(-c2nc(SCc3ccc(Br)cc3)n3[nH]c(=O)cc3n2)cc1`, the Potency entry was “inactive”.

Take `COc1ccccc1NC(=O)c1cc(S(=O)(=O)NCCc2ccccc2)ccc1F`: the Potency result is “inactive”.

With `O=C(c1c(F)cccc1Cl)N1CCN(S(=O)(=O)c2ccc3c(c2)OCCCO3)CC1`, the Potency result is “inactive”.
